Values joined by “and” are separate entries in the source; they are usually repeats but may differ in a detail not shown here. Equal values may be shown once. Screen size: about 5,500 compounds; about 2,000 (36%) were called active. Not shown: some 18% with an inconclusive outcome. Cut-off read from the data, not from the text of the source: active = normalized growth mostly below about 0.91 (no sharp cut-off); inconclusive = no clear call, values can overlap the other calls; inactive = mostly above about 0.92. Some of the results follow.
Assay: chemical genetic growth profiling, strain panel (AID 1159580);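 note: tested at 20 µM; growth read once vehicle control cultures reached saturation at 30 °C; 1 = growth at the plate median or of vehicle wells; lower values mean less growth of the strain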
Details: S. cerevisiae deletion strains, growth OD

Measured: normalized growth

Nc1nc(=S)c2[nH]cnc2[nH]1
inactive: locus YAL013W, strain DEP1, hits give low values 1.01 | locus YAL021C, strain ccr4, hits give low values 0.946 | locus YAL026C, strain drs2, hits give low values 0.971 | locus YAL030W, strain snc1, hits give low values 0.975 | locus YBL061C, strain skt5, hits give low values 0.988 | locus YBR009C, strain hhf1, hits give low values 1.03 | locus YBR021W, strain FUR4, hits give low values 0.999 | locus YBR023C, strain chs3, hits give low values 0.969 | locus YBR171W, strain sec66, hits give low values 0.974 | locus YBR229C, strain ROT2, hits give low values 1 | locus YBR231C, strain swc5, hits give low values 1.03 | locus YBR279W, strain paf1, hits give low values 0.973 | locus YCL011C, strain gbp2, hits give low values 0.971 | locus YCL016C, strain dcc1, hits give low values 0.947 | locus YCL029C, strain bik1, hits give low values 1.01 | locus YCL061C, strain MRC1, hits give low values 0.993 | locus YCL069W, strain vba3, hits give low values 0.976 | locus YCR088W, strain abp1, hits give low values 0.98 | locus YDL005C, strain med2, hits give low values 0.965 | locus YDL035C, strain GPR1, hits give low values 1.02 | locus YDL040C, strain nat1, hits give low values 0.982 | locus YDL074C, strain BRE1, hits give low values 1.01 | locus YDL101C, strain DUN1, hits give low values 1.01 | locus YDL134C, strain PPH21, hits give low values 1.01 | locus YDL185W, strain tfp1, hits give low values 0.996 | locus YDL192W, strain arf1, hits give low values 1.01 | locus YDR001C, strain nth1, hits give low values 0.982 | locus YDR069C, strain doa4, hits give low values 0.982 | locus YDR101C, strain arx1, hits give low values 0.986 | locus YDR137W, strain rgp1, hits give low values 0.967 | locus YDR150W, strain NUM1, hits give low values 1.01 | locus YDR159W, strain sac3, hits give low values 0.957 | locus YDR162C, strain NBP2, hits give low values 1.02 | locus YDR195W, strain ref2 0.988 | locus YDR297W, strain sur2, hits give low values 1 | locus YDR318W, strain mcm21, hits give low values 1 | locus YDR334W, strain swr1, hits give low values 0.962 | locus YDR335W, strain msn5, hits give low values 0.98 | locus YDR388W, hits give low values 0.998 | locus YDR392W, strain spt3, hits give low values 0.859 | locus YDR502C, strain sam2, hits give low values 1 | locus YEL003W, strain gim4, hits give low values 0.988 | locus YEL037C, strain rad23, hits give low values 0.973 | locus YEL061C, strain CIN8 (second series), hits give low values 0.975 | locus YEL061C, strain CIN8, hits give low values 1.01 | locus YER015W, strain faa2, hits give low values 0.983 | locus YER016W, strain bim1, hits give low values 0.942 | locus YER110C, hits give low values 1 | locus YER111C, strain swi4, hits give low values 0.959 | locus YER155C, strain BEM2 (second series), hits give low values 1 | locus YER155C, strain BEM2, hits give low values 1.02 | locus YER167W, strain BCK2, hits give low values 1.01 | locus YFR010W, strain ubp6, hits give low values 1 | locus YGL078C, strain dbp3, hits give low values 0.997 | locus YGL086W, strain mad1, hits give low values 0.997 | locus YGL167C, strain pmr1, hits give low values 0.979 | locus YGL173C, strain kem1, hits give low values 0.98 | locus YGL227W, strain vid30, hits give low values 0.973 | locus YGL240W, strain doc1, hits give low values 1.01 | locus YGL248W, strain PDE1, hits give low values 1.01 | locus YGL253W, strain hxk2, hits give low values 0.961 | locus YGR078C, strain PAC10, hits give low values 0.988 | locus YGR135W, strain pre9, hits give low values 0.998 | locus YGR229C, strain SMI1, hits give low values 0.99 | locus YGR252W, strain gcn5, hits give low values 0.981 | locus YHR013C, strain ard1, hits give low values 0.93 | locus YHR027C, strain rpn1, hits give low values 0.99 | locus YHR030C, strain SLT2, hits give low values 1.02 and 0.978 | locus YHR079C, strain IRE1 (second series), hits give low values 1 | locus YHR079C, strain IRE1, hits give low values 0.998 | locus YHR094C, strain hxt1, hits give low values 0.998 | locus YHR129C, strain ARP1, hits give low values 1.01 | locus YHR142W, strain chs7, hits give low values 0.945 | locus YHR200W, strain rpn10, hits give low values 0.998 | locus YIL066C, strain RNR3, hits give low values 1.01 | locus YIL073C, strain SPO22, hits give low values 1.04 | locus YIL125W, strain kgd1, hits give low values 0.995 | locus YIR030C, strain dcg1, hits give low values 1 | locus YJL092W, strain hpr5, hits give low values 0.991 | locus YJL095W, strain BCK1 (second series), hits give low values 0.964 | locus YJL095W, strain BCK1, hits give low values 1.02 and 0.979 | locus YJL115W, strain asf1, hits give low values 0.972 | locus YJL129C, strain trk1, hits give low values 0.936 | locus YJL134W, strain LCB3, hits give low values 1 | locus YJL154C, strain vps35, hits give low values 0.971 | locus YJL164C, strain tpk1, hits give low values 0.998 | locus YJL166W, strain qcr8, hits give low values 1.01 | locus YJL168C, strain set2, hits give low values 0.995 | locus YJL187C, strain SWE1 (second series), hits give low values 1.01 | locus YJL187C, strain SWE1, hits give low values 0.981 | locus YJR043C, strain POL32, hits give low values 1.01 | locus YJR066W, strain TOR1, hits give low values 0.949
